Source: PubChem
The list is not random: actives were taken first. Their share in the collection is about 13%.
HSD17B inh: inhibitors of human HSD17B10 dehydrogenase. Q99714. recombinant HSD17B10, NADH fluorescence kinetic. Potency, µM (top dose mostly 57.1 µM), for the others: at the top dose activity change, negative = inhibition, actives largely listed as inhibitors. hit rate 7.6% among 75,000. AID 893;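 further: the protocol describes HADH2 (HSD17B10) and not the HSD17B4 of the title; potency means the concentration at half of the fitted maximal effect; on the % scale 0 is the no-effect control and ±100 the full control effect; nearly all actives have a fitted effect of over 70% in size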
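His-tagged E. coli-expressed HADH2 at 20 nM in 100 mM Tris-HCl pH 9.0 with 0.01 % Tween-20, preincubated 15 min with compound at room temperature. Reaction with 1 mM NAD+ and 90 uM beta-hydroxybutyryl coenzyme A; NADH fluorescence (360/450 nm) read kinetically over 4 min, last minus first point.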
AID923: qHTS Assay for Allosteric/Competitive Inhibitors of Caspase-1: Spectroscopic Profiling in AFC Spectral Region | hit rate 1.1% among 75,000 | compound fluorescence, AFC spectral region (405/520 nm) | Potency, µM (doses to about 57.5 µM), without a hit: top-dose fluorescence increase, hits mostly activators | AID 923, 2007; further: potency means the concentration at half of the fitted maximal effect; 0% is about no effect
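Titrations up to 57 uM read every 20 sec for 3 min (405/520 nm) with 50 nM caspase 1 and 5 uM Ac-WEHD-AFC, pH 7.5 HEPES buffer. Fluorescence-vs-time intercept gave baseline, scaled against on-plate AFC standard.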
HADH2 inhib: inhibitors of human HADH2 dehydrogenase; recombinant HADH2, NADH fluorescence, beta-hydroxybutyryl-CoA; hit rate 3.4% among 73,000; Potency, µM (series often up to 57.1 µM), without a hit: top-dose activity change, negative = inhibition, actives largely listed as inhibitors; further: potency means the concentration at half of the fitted maximal effect; on the % scale 0 is the no-effect control and ±100 the full control effect; nearly all actives have a fitted effect of over 60% in size
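Buffer 100 mM Tris-HCl pH 9.0/0.01% Tween-20; HADH2 20 nM; NAD+ 1 mM; beta-hydroxybutyryl-CoA 90 uM (all final). 15 min cpd preincubation, RT.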
A350 autofl: compounds fluorescent in Alexa 350 spectral region. Compound autofluorescence, 340/450 nm, Alexa 350 dye-equivalents; hits give high values. max dye-equivalent concentration, M. hit rate 11% among 59,000; in the data active means max dye-equivalent concentration above about 10 nM; inconclusive means mostly about 1.1 nM to 9.6 nM
GBA mod: alters purified human glucocerebrosidase activity; hit rate 1.1% among 48,000; Potency, µM; P04062; AID 360; purified enzyme, resorufin glucoside fluorescence (screen aimed at inhibitors), 20 min; in the data active means potency below about 15 µM; inconclusive means mostly about 16 µM to 33 µM;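 further: potency means the concentration at half of the fitted maximal effect; the screen sought inhibitors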
Target sequence (P04062 whole entry, looked up): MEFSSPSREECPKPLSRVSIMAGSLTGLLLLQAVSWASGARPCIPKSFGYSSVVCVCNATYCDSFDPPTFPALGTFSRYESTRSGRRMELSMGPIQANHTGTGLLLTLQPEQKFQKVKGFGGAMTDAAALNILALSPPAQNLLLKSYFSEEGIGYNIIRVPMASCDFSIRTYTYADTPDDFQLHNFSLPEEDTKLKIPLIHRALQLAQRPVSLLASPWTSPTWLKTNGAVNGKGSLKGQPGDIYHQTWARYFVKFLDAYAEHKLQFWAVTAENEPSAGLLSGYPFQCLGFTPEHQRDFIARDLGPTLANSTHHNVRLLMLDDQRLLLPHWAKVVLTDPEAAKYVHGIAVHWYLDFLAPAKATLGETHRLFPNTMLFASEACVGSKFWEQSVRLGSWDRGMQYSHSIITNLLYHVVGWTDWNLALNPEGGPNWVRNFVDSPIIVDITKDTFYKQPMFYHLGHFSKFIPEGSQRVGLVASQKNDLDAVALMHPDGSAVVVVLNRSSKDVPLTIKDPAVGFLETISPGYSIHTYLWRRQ
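Wild-type enzyme at 0.2 nM final in 50mM citric acid/KH2PO4, 10mM sodium taurocholate, 0.01% tween-20, pH 5.9, with resorufin beta-D-glucopyranoside at 30 uM final. Compounds titrated, 20 min at RT, red fluorescence read; AC50 from titration.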
4-MU autofl: 4-MU region autofluorescence | compound autofluorescence, 340/450 nm, 4-MU equivalents; hits give high values | max dye-equivalent concentration, M | hit rate 11% among 59,000 | AID 589; in the data active means max dye-equivalent concentration above about 10 nM; inconclusive means mostly about 1.1 nM to 9.6 nM
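Intrinsic fluorescence at 340/450 nm (ex/em) was read after 15 min at room temperature in pH 8.0, 100 mM Tris. Each compound concentration expressed as 4-MU-equivalent concentration from a six-point 4-MU standard series on each plate.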
* marks the source's active call; other numbers are inactive results; i = inactive; u = inconclusive; x = no result given; ! = not confirmed by another sample; [ ] = dose if it differs, or a comment. Unless noted, the call rests on the fitted dose curve; in most records, active means well fitted curve in the direction sought with a large enough effect; inconclusive means small, poorly fitted or top-dose-only effect, or another doubt; inactive means no such curve, though single readings can be large; an effect the other way counts as inactive or inconclusive.

SMILES	HSD17B inh	AID923	HADH2 inhib	A350 autofl	GBA mod	4-MU autofl
Cc1cccc(NC(=O)CSc2nnc(-c3ccccc3C)o2)c1	9%	1%	18%	i	>77	i
N#C/C(=C\NC(=S)c1ccncc1)c1nc2ccccc2s1	-3%[11.4 µM]	5%[11.5 µM]	-18%[11.4 µM]	i	x	i
CCCCC(=O)Nc1cc2nn(-c3ccc(OC)cc3)nc2cc1C	20%	3%	i	2.4e-07M*	>77	3.2e-07M*
COC(=O)c1nnn(-c2nonc2N)c1CSc1ccccn1	32µM*	1%	-5%	i	>77	i
O=C1CC(C(=O)Nc2ccc(O)c(C(=O)O)c2)C(c2ccccc2)O1 (centres undefined)	32µM*	2%	25µM*	u	>77	u
Cc1ccc(N(CC(=O)Nc2cccc(C)c2)S(=O)(=O)c2cccc3nonc23)cc1	8%	3%	1%	i	>77	i
COc1cccc(-c2nnc(Nc3nc4c(F)cccc4s3)o2)c1	32µM*	2%	-1%	8e-08M*	>77	2.8e-08M*
O=C(Cn1c(-c2ccco2)nc2ccccc21)N1CCCCC1	25µM*	0%	u	i	>77	i
O=C(Nc1cccc(C(F)(F)F)c1)c1cccnc1	10%	0%	8%	2.2e-08M*	x	2.2e-08M*
CC1(C)Cc2c(c(N3CCOCC3)nc3sc4c(=O)[nH]cnc4c23)CS1	x	x	x	1.9e-08M*	x	1.5e-08M*
CCOc1ccc(-c2nnc(SCC(=O)N3CCN(c4ccccc4)CC3)o2)cc1	6%	-1%	-2%	x	x	x
COC(=O)c1ccccc1NC(=O)c1cc(-c2cccs2)on1	u	0%	-12%	i	>77	i
Cc1ccc(S(=O)(=O)Cc2cn3cccnc3n2)cc1	25µM*	-1%	20µM*	9.3e-08M*	>77	2.2e-07M*
CS(=O)(=O)N1CCC2(CCCN(c3ncccn3)C2)CC1	-28%	0%	-3%	i	x	i
CCOCCn1c(-c2ccc(OC)cc2)nc2ccccc21	25µM*	8%	-14%	x	x	x
Cc1cc(C)cc(OCC(=O)Nc2ccc(N3CCCC3)cc2)c1	-11%	0%	0%	x	x	x
CO[C@@H]1/C=C\CC(=O)N[C@@H](C)C(=O)OC[C@@H](OC)[C@H](C)CCCC(=O)OC[C@H]1C	0%[11.4 µM]	-6%[11.5 µM]	-3%[11.4 µM]	x	x	x
COC(=O)c1ccccc1OC(=O)c1ccc(Br)o1	2%	0%	-1%	i	>77	i
Cc1cccc(OCC(=O)Nc2ccc(N3CCN(S(C)(=O)=O)CC3)cc2)c1	-2%	-3%	10%	1.4e-08M*	>77	1.1e-08M*
CCN(CC)CCn1c(-c2ccccc2)nc2c(N3CCOCC3)nc(C)nc21	u	14%	u	x	x	x
CCCCOc1nc2ccccc2nc1C(C#N)S(=O)(=O)c1ccccc1 (centres undefined)	4%	0%	-1%	4.9e-08M*	>77	3.7e-08M*
O=C(NC(Cc1ccccc1)C(=O)N1CCN(c2ccccn2)CC1)c1ccco1 (centres undefined)	32µM*	-2%	8%	i	>77	i
CCCC(=O)Nc1c2c(nn1-c1ccc(OC)cc1)CS(=O)C2 (centres undefined)	-2%	1%	0%	i	>77	i
Cc1ccc2c(c1)c1c3n2CCCNC3CCC1 (centres undefined)	-25%	1%	u	x	x	x
O=C(CSc1ccc2nnc(-c3ccccc3)n2n1)NCC1CCCO1 (centres undefined)	32µM*	-1%	-11%	2e-08M*	>77	1.7e-08M*
C[C@@H]1/C=C\CC(=O)OC[C@H](C)C(=O)N[C@@H](Cc2ccccc2)C(=O)OC1	3%[11.4 µM]	4%[11.5 µM]	1%[11.4 µM]	x	x	x
CCN(C(=O)Cc1cccs1)c1nnc(-c2cc(OC)c(OC)c(OC)c2)s1	13µM*	-2%	1%	i	>77	i
C=CCN(CC=C)c1nc2ccccc2nc1C(C#N)C(=O)OC(C)C (centres undefined)	x	x	x	3.6e-07M*	x	3.1e-07M*
COc1ccc(CCN(C)CCC[C@@](C#N)(c2cc(OC)c(OC)c(OC)c2)C(C)C)cc1OC	0%	0%	-9%	i	x	i
